{"source": "the supplement of paper PMC6953052", "note": "Several values for one entry are separate records, joined by “and”; a condition that tells them apart may be missing. Equal values may be shown once. Over roughly 1,700 compounds, “fraction of GFP-LC3-positive cells (≥5 vesicles/cell)” has its median near 0.43; the highest 2% begin near 0.81. What follows is part of a selection rich in the highest values, with near analogues and random picks from the rest."}
{"tested_on": "CbCln3 Δex7/8/Δex7/8 GFP-LC3 cerebellar neuronal cells", "assay": "fraction of GFP-LC3-positive cells (≥5 vesicles/cell); higher = more autophagosome accumulation", "method_in_brief": "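By pin transfer, ~50 nL of compound in DMSO went in duplicate into 384-well plates holding 2 × 10^3 wild-type or mutant CbCln3 cerebellar cells per well that stably express GFP-LC3, followed by 24 h at 33 °C. The final 30 min included Hoechst 33342 and LysoTracker Red, and then came 3.2% PFA fixation and 10× imaging of three fields per well. Each value gives the fraction of cells above a vesicle threshold, averaged across duplicates, with CellProfiler counting GFP-LC3 vesicles and out-of-focus images left out. The threshold is 5 or more vesicles per cell.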"}
{"smiles": "CC(C)NC[C@H](O)COc1cccc2ccccc12.Cl", "note": "[(S)-propranolol hydrochloride]", "fraction of GFP-LC3-positive cells": 0.275}
{"smiles": "COc1cc(/C=C/C(=O)N2CCC=CC2=O)cc(OC)c1OC", "note": "[Piperlongumine]", "fraction of GFP-LC3-positive cells": 0.901}
{"smiles": "COc1cc(C(=O)OCCCN2CCCN(CCCOC(=O)c3cc(OC)c(OC)c(OC)c3)CC2)cc(OC)c1OC.Cl.Cl", "note": "[Dilazep dihydrochloride]", "fraction of GFP-LC3-positive cells": 0.699}
{"smiles": "COC(=O)[C@H]1[C@H]2C[C@@H]3c4[nH]c5cc(OC)ccc5c4CCN3C[C@H]2C[C@@H](OC(=O)/C=C/c2cc(OC)c(OC)c(OC)c2)[C@@H]1OC", "note": "[Rescinnamin]", "fraction of GFP-LC3-positive cells": 0.292}
{"smiles": "CN(C)CCC(c1ccccc1)c1ccccn1.O=C(O)/C=C\\C(=O)O", "note": "(stereo not drawn) [Pheniramine maleate]", "fraction of GFP-LC3-positive cells": 0.47}
{"smiles": "COc1cc(-c2ccc(=O)[nH]n2)ccc1OC(F)F", "note": "[zardaverine]", "fraction of GFP-LC3-positive cells": 0.33}
{"smiles": "CCCCCCCC/C=C/CCCCCCCCCC(=O)O", "note": "[11(E)-Eicosenoic acid]", "fraction of GFP-LC3-positive cells": 0.25}
{"smiles": "CCCCCCCC/C=C/CCCCCCCCCC(=O)O", "note": "[5561-99-9 11(Z)-Eicosenoic acid]", "fraction of GFP-LC3-positive cells": 0.401}
{"smiles": "Cl.Cl.OCCN1CCN(CC/C=C2/c3ccccc3Sc3ccc(C(F)(F)F)cc32)CC1", "note": "[Flupentixol dihydrochloride cis-(Z)]", "fraction of GFP-LC3-positive cells": 0.291}
{"smiles": "CCCCC/C=C\\C[C@@H](O)/C=C/C=C\\CCC(=O)O", "note": "[Tetranor-12(R)-HETE]", "fraction of GFP-LC3-positive cells": 0.513}
{"smiles": "CC(C)NCC(O)COc1cccc2ccccc12.Cl", "note": "(stereo in doubt) [(R)-Propranolol hydrochloride]", "fraction of GFP-LC3-positive cells": 0.486}
{"smiles": "C[C@@H]1C/C=C/C=C/C=C/C=C/[C@H](O[C@@H]2O[C@H](C)[C@@H](O)[C@H](N)[C@@H]2O)C[C@@H]2O[C@](O)(C[C@@H](O)C[C@H]3OC3/C=C/C(=O)O1)C[C@H](O)[C@H]2C(=O)O", "note": "(stereo partly drawn) [Natamycin]", "fraction of GFP-LC3-positive cells": 0.298}
{"smiles": "NS(=O)(=O)c1cc(C(=O)O)c(NCc2ccco2)cc1Cl", "note": "[Furosemide]", "fraction of GFP-LC3-positive cells": 0.511}
{"smiles": "CCC(C)[C@H](NS(=O)(=O)c1cccc2ccccc12)C(=O)N[C@H](C=O)Cc1c[nH]c2ccccc12", "note": "(stereo partly drawn)", "fraction of GFP-LC3-positive cells": "0.69 and 0.692"}
{"smiles": "CCN[C@H]1C[C@H](C)S(=O)(=O)c2sc(S(N)(=O)=O)cc21.Cl", "note": "[Dorzolamide hydrochloride]", "fraction of GFP-LC3-positive cells": 0.432}
{"smiles": "C=C1c2c(Cl)ccc(O)c2C(=O)C2=C(O)[C@]3(O)C(=O)C(C(N)=O)=C(O)[C@@H](N(C)C)[C@@H]3[C@@H](O)C12.O=C(O)c1cc(S(=O)(=O)O)ccc1O", "note": "(stereo partly drawn) [Meclocycline sulfosalicylate]", "fraction of GFP-LC3-positive cells": 0.345}
{"smiles": "CCc1cc(C(N)=S)ccn1", "note": "[Ethionamide]", "fraction of GFP-LC3-positive cells": 0.393}
{"smiles": "O=C(CCNNC(=O)c1ccncc1)NCc1ccccc1", "note": "[Nialamide]", "fraction of GFP-LC3-positive cells": 0.406}
